# Assay results from ChEMBL document CHEMBL2218924, “A broad activity screen in support of a chemogenomic map for kinase signalling research and drug discovery” (Biochem J, 2013).
# Tests used:
# [1] = target: T1, Serine/threonine-protein kinase TBK1 (Homo sapiens) (UniProt Q9UHD2); details: at 10 µM
# T1 sequence (whole entry): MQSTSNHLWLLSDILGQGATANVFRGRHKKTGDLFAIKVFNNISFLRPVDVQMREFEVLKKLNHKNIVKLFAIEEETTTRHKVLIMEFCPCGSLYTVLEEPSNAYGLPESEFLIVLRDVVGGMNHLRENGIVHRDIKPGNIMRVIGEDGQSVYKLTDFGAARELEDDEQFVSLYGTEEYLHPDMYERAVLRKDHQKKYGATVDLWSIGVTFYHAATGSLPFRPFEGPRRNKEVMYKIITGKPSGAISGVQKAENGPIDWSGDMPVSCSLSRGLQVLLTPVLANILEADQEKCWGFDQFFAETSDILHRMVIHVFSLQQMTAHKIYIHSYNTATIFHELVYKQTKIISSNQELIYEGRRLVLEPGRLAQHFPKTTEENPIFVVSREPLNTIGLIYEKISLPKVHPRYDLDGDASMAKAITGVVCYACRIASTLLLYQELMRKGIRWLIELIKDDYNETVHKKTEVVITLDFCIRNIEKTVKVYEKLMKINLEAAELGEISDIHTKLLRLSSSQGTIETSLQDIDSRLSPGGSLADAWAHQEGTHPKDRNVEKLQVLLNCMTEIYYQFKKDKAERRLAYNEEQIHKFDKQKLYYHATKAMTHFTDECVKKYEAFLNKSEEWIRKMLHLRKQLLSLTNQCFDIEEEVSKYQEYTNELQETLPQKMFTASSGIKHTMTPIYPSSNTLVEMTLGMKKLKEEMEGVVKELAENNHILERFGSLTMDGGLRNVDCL
# [2] = target: T2, TGF-beta receptor type-1 (Homo sapiens) (UniProt P36897); details: at 1 µM
# T2 sequence (whole entry): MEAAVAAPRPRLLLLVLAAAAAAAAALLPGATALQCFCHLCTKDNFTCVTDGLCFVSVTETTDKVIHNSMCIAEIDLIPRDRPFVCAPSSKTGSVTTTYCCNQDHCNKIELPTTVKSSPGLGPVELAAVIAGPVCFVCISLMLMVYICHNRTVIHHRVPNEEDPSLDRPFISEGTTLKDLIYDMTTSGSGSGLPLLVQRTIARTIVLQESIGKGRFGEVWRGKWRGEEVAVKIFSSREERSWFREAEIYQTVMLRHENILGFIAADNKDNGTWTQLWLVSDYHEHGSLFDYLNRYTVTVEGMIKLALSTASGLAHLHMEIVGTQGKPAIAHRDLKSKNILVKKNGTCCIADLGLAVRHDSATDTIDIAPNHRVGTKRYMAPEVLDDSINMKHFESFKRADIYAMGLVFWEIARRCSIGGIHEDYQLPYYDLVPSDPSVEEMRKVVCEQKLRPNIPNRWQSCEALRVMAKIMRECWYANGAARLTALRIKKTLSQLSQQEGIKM
# [3] = target: T2, TGF-beta receptor type-1 (Homo sapiens); details: at 10 µM
# [4] = target: Insulin-like growth factor 1 receptor (Homo sapiens) (UniProt P08069); details: at 1 µM
# Chain of Insulin-like growth factor 1 receptor (Homo sapiens) (P08069 31-736 limits assumed): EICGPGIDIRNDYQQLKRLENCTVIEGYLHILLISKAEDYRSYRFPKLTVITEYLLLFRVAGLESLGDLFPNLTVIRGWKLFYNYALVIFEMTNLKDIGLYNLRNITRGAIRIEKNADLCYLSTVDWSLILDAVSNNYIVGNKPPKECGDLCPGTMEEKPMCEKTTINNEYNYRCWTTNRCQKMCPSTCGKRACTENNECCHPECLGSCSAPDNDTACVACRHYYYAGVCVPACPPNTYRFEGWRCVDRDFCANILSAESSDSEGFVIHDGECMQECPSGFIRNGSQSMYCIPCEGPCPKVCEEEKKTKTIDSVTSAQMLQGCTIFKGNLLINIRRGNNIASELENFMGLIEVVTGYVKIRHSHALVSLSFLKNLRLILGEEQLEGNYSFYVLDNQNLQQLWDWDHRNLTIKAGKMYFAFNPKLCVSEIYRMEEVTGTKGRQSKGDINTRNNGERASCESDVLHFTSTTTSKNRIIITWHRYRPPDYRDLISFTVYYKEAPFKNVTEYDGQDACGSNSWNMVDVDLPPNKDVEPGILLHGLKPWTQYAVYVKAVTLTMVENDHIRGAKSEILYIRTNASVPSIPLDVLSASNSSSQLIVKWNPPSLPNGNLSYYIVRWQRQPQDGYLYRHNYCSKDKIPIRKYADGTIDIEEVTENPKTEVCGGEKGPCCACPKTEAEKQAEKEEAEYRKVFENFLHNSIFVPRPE
# Chain of Insulin-like growth factor 1 receptor (Homo sapiens) (P08069 741-1367 limits assumed): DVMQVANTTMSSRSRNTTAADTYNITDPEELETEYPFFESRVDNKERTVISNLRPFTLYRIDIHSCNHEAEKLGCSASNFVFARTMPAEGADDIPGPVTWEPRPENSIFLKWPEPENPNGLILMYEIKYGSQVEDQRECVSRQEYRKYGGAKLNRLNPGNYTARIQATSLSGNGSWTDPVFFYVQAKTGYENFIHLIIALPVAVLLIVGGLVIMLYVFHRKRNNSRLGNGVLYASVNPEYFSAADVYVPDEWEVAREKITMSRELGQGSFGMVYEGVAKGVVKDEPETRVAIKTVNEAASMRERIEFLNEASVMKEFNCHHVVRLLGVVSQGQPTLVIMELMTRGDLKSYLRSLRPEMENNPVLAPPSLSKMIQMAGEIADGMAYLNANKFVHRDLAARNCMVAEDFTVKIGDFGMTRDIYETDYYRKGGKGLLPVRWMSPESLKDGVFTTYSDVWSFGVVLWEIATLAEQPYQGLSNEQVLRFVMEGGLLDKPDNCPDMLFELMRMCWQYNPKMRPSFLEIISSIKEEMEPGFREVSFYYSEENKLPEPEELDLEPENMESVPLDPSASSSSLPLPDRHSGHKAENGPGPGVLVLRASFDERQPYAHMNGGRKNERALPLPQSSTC
# [5] = target: Insulin-like growth factor 1 receptor (Homo sapiens) (UniProt P08069); details: at 10 µM
# [6] = target: T3, Inhibitor of nuclear factor kappa-B kinase subunit alpha (Homo sapiens) (UniProt O15111); details: at 1 µM
# T3 sequence (whole entry): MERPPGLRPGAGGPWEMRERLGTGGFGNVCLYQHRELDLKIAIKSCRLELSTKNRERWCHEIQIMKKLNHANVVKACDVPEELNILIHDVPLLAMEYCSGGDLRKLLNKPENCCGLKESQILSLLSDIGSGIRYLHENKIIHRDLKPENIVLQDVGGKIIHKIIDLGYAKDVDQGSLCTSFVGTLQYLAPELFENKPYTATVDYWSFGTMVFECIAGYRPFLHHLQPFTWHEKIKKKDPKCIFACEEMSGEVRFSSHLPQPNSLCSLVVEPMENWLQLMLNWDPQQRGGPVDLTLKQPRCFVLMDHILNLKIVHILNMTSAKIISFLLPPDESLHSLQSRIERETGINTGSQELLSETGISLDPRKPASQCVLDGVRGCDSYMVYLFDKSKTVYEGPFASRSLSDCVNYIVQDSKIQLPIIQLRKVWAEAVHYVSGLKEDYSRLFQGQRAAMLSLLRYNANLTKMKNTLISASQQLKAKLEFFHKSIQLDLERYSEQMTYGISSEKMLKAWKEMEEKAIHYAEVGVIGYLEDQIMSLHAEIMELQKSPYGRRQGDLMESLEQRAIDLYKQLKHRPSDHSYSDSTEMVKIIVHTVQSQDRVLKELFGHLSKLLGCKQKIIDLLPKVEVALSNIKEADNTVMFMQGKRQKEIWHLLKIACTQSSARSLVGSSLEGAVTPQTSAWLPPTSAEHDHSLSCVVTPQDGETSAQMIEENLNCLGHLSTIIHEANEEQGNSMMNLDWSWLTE
# [7] = target: T3, Inhibitor of nuclear factor kappa-B kinase subunit alpha (Homo sapiens); details: at 10 µM
# [8] = target: T4, Inhibitor of nuclear factor kappa-B kinase subunit beta (Homo sapiens) (UniProt O14920); details: at 1 µM
# T4 sequence (whole entry): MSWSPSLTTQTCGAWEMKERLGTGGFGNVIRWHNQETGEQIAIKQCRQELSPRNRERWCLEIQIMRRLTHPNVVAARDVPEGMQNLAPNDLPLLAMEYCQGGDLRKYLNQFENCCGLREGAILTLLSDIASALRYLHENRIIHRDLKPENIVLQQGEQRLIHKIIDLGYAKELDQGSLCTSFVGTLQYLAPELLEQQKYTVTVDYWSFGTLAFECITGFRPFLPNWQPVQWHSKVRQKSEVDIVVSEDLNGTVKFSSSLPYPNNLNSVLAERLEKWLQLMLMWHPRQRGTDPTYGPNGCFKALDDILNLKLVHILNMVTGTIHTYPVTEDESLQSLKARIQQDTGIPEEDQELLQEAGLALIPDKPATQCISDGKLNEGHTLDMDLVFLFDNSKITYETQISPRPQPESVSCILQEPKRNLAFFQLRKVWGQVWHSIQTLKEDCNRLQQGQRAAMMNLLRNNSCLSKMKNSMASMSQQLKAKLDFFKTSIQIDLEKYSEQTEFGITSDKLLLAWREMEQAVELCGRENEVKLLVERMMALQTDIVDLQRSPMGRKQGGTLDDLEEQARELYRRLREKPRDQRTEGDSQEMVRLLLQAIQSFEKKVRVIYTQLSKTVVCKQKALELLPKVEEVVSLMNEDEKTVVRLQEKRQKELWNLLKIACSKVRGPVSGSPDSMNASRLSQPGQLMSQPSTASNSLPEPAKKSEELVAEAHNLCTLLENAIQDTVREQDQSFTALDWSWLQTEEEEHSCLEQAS
# [9] = target: T4, Inhibitor of nuclear factor kappa-B kinase subunit beta (Homo sapiens); details: at 10 µM
# [10] = target: Insulin receptor (Homo sapiens) (UniProt P06213); details: at 1 µM
# Chain of Insulin receptor (Homo sapiens) (P06213 28-758 limits assumed): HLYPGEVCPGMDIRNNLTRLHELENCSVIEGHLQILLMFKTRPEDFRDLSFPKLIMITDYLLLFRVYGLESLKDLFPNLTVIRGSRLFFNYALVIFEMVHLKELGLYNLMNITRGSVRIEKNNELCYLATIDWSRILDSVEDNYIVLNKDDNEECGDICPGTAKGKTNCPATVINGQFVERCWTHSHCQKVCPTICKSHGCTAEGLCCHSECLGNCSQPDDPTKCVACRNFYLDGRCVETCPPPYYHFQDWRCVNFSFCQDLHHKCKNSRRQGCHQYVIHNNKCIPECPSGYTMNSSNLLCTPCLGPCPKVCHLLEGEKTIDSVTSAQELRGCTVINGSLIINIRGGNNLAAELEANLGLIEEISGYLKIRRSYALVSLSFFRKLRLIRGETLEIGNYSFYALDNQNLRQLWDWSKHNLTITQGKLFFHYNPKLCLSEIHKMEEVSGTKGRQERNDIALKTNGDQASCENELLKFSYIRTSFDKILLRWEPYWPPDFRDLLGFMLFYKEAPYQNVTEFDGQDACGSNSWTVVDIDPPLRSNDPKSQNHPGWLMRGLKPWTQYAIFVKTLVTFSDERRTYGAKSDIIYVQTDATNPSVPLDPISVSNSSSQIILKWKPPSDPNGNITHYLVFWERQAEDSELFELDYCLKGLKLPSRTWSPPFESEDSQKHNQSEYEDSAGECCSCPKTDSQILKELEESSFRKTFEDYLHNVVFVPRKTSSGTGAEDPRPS
# Chain of Insulin receptor (Homo sapiens) (P06213 763-1382 limits assumed): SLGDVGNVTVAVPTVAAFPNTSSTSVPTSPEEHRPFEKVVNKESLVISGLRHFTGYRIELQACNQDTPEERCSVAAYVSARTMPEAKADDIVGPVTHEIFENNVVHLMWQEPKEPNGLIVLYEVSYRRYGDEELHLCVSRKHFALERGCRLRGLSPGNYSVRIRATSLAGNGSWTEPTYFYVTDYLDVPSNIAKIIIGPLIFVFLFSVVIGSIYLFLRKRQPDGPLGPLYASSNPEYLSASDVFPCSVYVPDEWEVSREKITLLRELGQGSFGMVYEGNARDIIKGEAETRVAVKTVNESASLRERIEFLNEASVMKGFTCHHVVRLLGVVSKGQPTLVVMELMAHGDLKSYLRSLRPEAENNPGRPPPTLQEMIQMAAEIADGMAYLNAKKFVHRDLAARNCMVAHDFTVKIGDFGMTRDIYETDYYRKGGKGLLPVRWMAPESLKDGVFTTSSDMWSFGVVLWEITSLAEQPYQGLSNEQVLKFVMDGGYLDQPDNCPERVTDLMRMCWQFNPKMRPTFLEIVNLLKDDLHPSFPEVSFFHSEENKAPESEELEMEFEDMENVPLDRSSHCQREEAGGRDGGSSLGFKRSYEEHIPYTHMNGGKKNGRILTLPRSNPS
structure (smiles),measurement,setting,value
O=c1c2ccccc2[nH]c(=S)n1CCN1CCC(=C(c2ccc(F)cc2)c2ccc(F)cc2)CC1,residual activity,[1],68%
same,residual activity,[2],95%
same,residual activity,[3],80%
same,residual activity,[4],112%
same,residual activity,[5],93%
same,residual activity,[6],87%
same,residual activity,[7],128%
same,residual activity,[8],114%
same,residual activity,[9],105%
same,residual activity,[10],109%
